Inconclusive results are not listed. The source made the active and inactive calls. The call rests on the fitted dose curve; in most records, active means well fitted inhibition curve with a large enough effect; inconclusive means small, poorly fitted or top-dose-only effect; inactive means flat fitted curve, though single readings scatter.
How the values were obtained:
Assay in all cases: qHTS profiling for inhibitors of Plasmodium falciparum proliferation (AID 504749); further: nearly all actives have a fitted effect of over 60% in size
Settings in all cases: P. falciparum in erythrocytes, SYBR Green DNA, 72 h; series mostly up to 28.7 µM
CP260 = tested on: CP260
In short: (§1)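 P. falciparum-infected erythrocytes (0.3% parasitemia, 2.5% hematocrit) incubated with compound 72 h at 37 C, 5% CO2. Parasite DNA detected by SYBR Green after lysis, overnight at room temperature; normalised to 0.29 uM artemisinin and DMSO.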

CP265 = tested on: CP265
In short: as §1

CP266 = tested on: CP266
In short: as §1

CP268 = tested on: CP268
In short: as §1

CP269 = tested on: CP269
In short: as §1

CP286 = tested on: CP286
In short: as §1

CP291 = tested on: CP291
In short: as §1

CP297 = tested on: CP297
In short: as §1

CP305 = tested on: CP305
In short: as §1

CP315 = tested on: CP315
In short: as §1

CP325 = tested on: CP325
In short: as §1

CP329 = tested on: CP329
In short: as §1

CP335 = tested on: CP335
In short: as §1

DFO2036 = tested on: DFO2036
In short: as §1

DIV14 = tested on: DIV14
In short: as §1

DIV17 = tested on: DIV17
In short: as §1

DIV30 = tested on: DIV30
In short: as §1

Dd2 = tested on: Dd2
In short: as §1

ECU = tested on: ECU
In short: as §1

FAB9 = tested on: FAB9
In short: as §1

GB4 = tested on: GB4
In short: as §1

HB3 = tested on: HB3
In short: as §1

ICS = tested on: ICS
In short: as §1

JCK = tested on: JCK
In short: as §1

N140 = tested on: N140
In short: as §1

P93_24 = tested on: P93_24
In short: as §1

P94_40 = tested on: P94_40
In short: as §1

PAD = tested on: PAD
In short: as §1

PC15 = tested on: PC15
In short: as §1

PC26 = tested on: PC26
In short: as §1

PC49 = tested on: PC49
In short: as §1

SC27B = tested on: SC27B
In short: as §1

TAB109 = tested on: TAB109
In short: as §1

TAB113 = tested on: TAB113
In short: as §1

TAB165 = tested on: TAB165
In short: as §1

W2 = tested on: W2
In short: as §1

Measured: Potency

C[C@H](O)[C@@H]1C(=O)N2C(C(=O)O)=C(SCCN=CN)C[C@@H]12
inactive: CP260 | CP265 | CP266 | CP268 | CP269 | CP286 | CP291 | CP297 | CP305 | CP315 | CP325 | CP329 | CP335 | DFO2036 | DIV14 | DIV17 | DIV30 | Dd2 | ECU | FAB9 | GB4 | HB3 | ICS | JCK | N140 | P93_24 | P94_40 | PAD | PC15 | PC26 | PC49 | SC27B | TAB109 | TAB113 | TAB165 | W2

— PubChem BioAssay (NCATS)
